D2 PAM-1: positive allosteric modulators of human D2 dopamine receptor; 340,000 tested, 0.34% active; HEK293 T-REx D2, calcium flux, EC20 dopamine potentiation; P14416; potentiation, % at 10 µM;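 active = potentiation over 3 SD above the plate norm, cut at about 30% in these data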
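Tetracycline-induced Hek293 Trex D2 cells, force-coupled to calcium, loaded with no-wash calcium dye. Compound added with 180 s kinetic read for agonism, then EC20 dopamine and a further 180 s read for potentiation.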
D2 ag-1: D2 dopamine receptor (human) agonism. P14416. HEK293 T-REx D2 cells, calcium flux agonist mode. activation, % at 2 µM. 340,000 tested, 0.53% active. AID 485358;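 active = activation over 3 SD above normal in the single-dose calcium agonist read, cut at about 30% in these data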
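Tetracycline-induced HEK293 T-REx cells with force-coupled D2 receptor, plated overnight at 30 C, loaded with no-wash calcium dye. After a 10 s baseline, compound was pin-added and calcium flux read kinetically for 180 s; calcium rises flagged agonists.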
D2 ag-2: activates the human D2 dopamine receptor. DiscoveRx PathHunter D2 beta-arrestin, luminescence, 90 min; 100% = 57 uM dopamine signal. AID 624465. P14416. activation, % (concentration not given with the values). 360,000 tested, 0.084% active; in the data active = activation above about 40%; inconclusive = between about 15% and that limit
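DiscoveRx PathHunter D2 beta-arrestin cells (2,100/well) attached overnight, then compound-stimulated 90 min at 37 C in HBSS/10 mM HEPES/0.1% Tween-20 buffer; beta-galactosidase complementation read by luminescence after 1 h at ambient temperature. Dopamine 57 uM final (EC100) as control.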
D2 PAM-2: potentiates the human D2 dopamine receptor allosterically; P14416; DiscoveRx D2 beta-arrestin cells, luminescence, 90 min; 100% = 57 uM dopamine signal; potentiation, % (test concentration not listed); 360,000 tested, 0.23% active; AID 624464; in the data active = potentiation above about 50%; inconclusive = mostly about 30% to 49%
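D2 cells co-treated with compound plus 50 nM dopamine (EC20) for 90 min at 37 deg C to detect potentiation. Beta-arrestin recruitment was read as enzyme-fragment luminescence after 1 h at ambient temperature. Full response was set by 57 uM dopamine.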
D2 antag: antagonizes the human D2 dopamine receptor; HEK293 TREx D2 cells, calcium flux, dopamine EC80; inhibition, % at 10 µM; 340,000 tested, 2% active; in the data active = inhibition above about 30%; inactive = below that, where a call was filed
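Cells plated overnight at 30 C with tetracycline; no-wash calcium dye, 30–90 min RT; 10 s baseline; compound pinned; 180 s read; EC80 dopamine added; another 180 s read.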
D3 ag: activates human D3 dopamine receptor beta-arrestin recruitment; shares compounds with D2 ag-1; 2,300 tested, 4% active; DiscoveRx D3 beta-arrestin cells, luminescence, 90 min; Potency, µM (doses to about 76.9 µM), hits mostly activators; note: nearly all actives have a fitted effect of over 70% in size
Target sequence (P35462 whole entry, looked up): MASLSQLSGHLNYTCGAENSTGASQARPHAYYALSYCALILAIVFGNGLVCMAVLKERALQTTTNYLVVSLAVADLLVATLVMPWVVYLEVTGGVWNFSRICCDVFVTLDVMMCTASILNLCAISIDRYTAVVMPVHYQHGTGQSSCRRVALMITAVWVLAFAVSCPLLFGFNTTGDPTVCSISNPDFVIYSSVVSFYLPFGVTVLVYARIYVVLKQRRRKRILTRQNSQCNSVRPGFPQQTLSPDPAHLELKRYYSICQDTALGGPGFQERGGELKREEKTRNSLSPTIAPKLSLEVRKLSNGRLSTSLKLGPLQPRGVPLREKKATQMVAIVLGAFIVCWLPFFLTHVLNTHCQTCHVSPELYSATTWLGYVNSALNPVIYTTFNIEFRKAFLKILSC
D2 ag-3: counter-screen for D3 agonists: human D2 dopamine receptor agonism; DiscoveRx PathHunter D2 beta-arrestin, luminescence, 90 min; response scale: percent relative to full dopamine signal; 2,300 tested, 5.9% active; Potency, µM (highest dose often 76.9 µM), most hits filed as activators; AID 720507; shares compounds with D2 ag-1; note: nearly all actives have a fitted effect of over 70% in size
Large screens that a line does not name were inactive (follow-up assays come after a bar, where shown). Hits are enriched below; roughly 2.4% of the tested compounds scored in any of these assays. Unless noted, calls come from the whole dose curve; as a rule, active = well fitted activation curve with a large enough effect; inconclusive = small, poorly fitted or top-dose-only effect; inactive = flat fitted curve, though single readings scatter.

CN1CCN(c2ccc([N+](=O)[O-])cc2Cl)CC1	none
Cn1c(=O)oc2cc(S(=O)(=O)NCCN3CCN(c4ccccc4)CC3)ccc21	D2 ag-1 71.5, D2 antag 65.2 | D3 ag inactive | D2 ag-3 inconclusive
CCOc1ccc(CN(CCc2ccc3c(c2)OCO3)Cc2ccc(CC)cc2)cc1	none (no result: D2 ag-2, D2 PAM-2, D2 antag)
O=[N+]([O-])c1cccc2c([N+](=O)[O-])cccc12	none | D3 ag inactive | D2 ag-3 inactive
Cc1cccc(N2CCN(CCc3ccccc3)CC2)c1C	none
CCN(CC)CCCC(C)N=C(c1ccccc1)c1c(O)n(C)c(=O)n(C)c1=O (stereo not drawn)	D2 ag-1 38, D2 antag 69 | D3 ag inactive | D2 ag-3 inactive
CC(C)[C@@]1(NC(=O)[C@@H]2C[C@@H]3c4cccc5[nH]cc(c45)C[C@H]3N(C)C2)O[C@@]2(O)[C@@H]3CCCN3C(=O)[C@H](Cc3ccccc3)N2C1=O	D2 ag-1 91, D2 antag 101 | D3 ag inactive | D2 ag-3 inconclusive
Cc1ccc2nc(NC(=O)c3cccn(Cc4ccc(Cl)cc4)c3=O)sc2c1	none (no result: D2 ag-2, D2 PAM-2, D2 antag)
COc1ccc2c(c1)CC1(CN2C)C(=O)NC(=O)N(CCc2ccccc2)C1=O (stereo not drawn)	none
NCCCN1CCN(c2ccccc2)CC1	D2 ag-2 inconclusive, D2 antag 95.3 | D3 ag inactive | D2 ag-3 inactive
COC(=O)C1=C(c2ccc(-c3ccccc3)c(F)c2)C[C@@H]2CC[C@H]1N2C(=O)N1CCCCC1	none | D3 ag inactive | D2 ag-3 inactive
CCCCC1(CCCC)C(=O)NC(=Nc2cccc(C)c2)NC1=O	none
Clc1ccccc1CN1CCN(c2ccccc2)CC1	D2 ag-1 68, D2 ag-2 inconclusive, D2 antag 68 | D3 ag inactive | D2 ag-3 inconclusive
COc1cc(C(c2c(O)c3ccccc3oc2=O)c2c(C)n(C)n(-c3ccccc3)c2=O)ccc1OCC(=O)O (stereo not drawn)	none (no result: D2 ag-2, D2 PAM-2, D2 antag)
CC(=O)O[C@H]1[C@H]2O[C@]23[C@@H]2CC[C@]4(O)C[C@@H](O)CC[C@]4(C)C2CC[C@]3(C)[C@H]1c1ccc(=O)oc1 (stereo partly drawn)	none | D3 ag inactive | D2 ag-3 inactive
CN1C[C@H](CO)C[C@@H]2c3cccc4[nH]cc(c34)C[C@H]21	D2 ag-1 84.0, D2 ag-2 inconclusive, D2 PAM-2 53.3, D2 antag 95.8 | D3 ag inconclusive | D2 ag-3 inconclusive
CN1CCCC(C(=O)c2ccccc2)C1 (stereo not drawn)	D2 ag-1 42, D2 antag 30 | D3 ag inactive | D2 ag-3 inactive
COC(=O)C1=C(c2ccc(F)cc2OCc2ccccc2)C[C@@H]2CC[C@H]1N2C(=O)NCc1ccccc1Br	none | D3 ag inactive | D2 ag-3 inactive
CCSc1nnc(NC(=O)c2cccn(Cc3ccccc3Cl)c2=O)s1	none (no result: D2 ag-2, D2 PAM-2, D2 antag)
Clc1ccccc1CN1CCN(c2cccc3[nH]ccc23)CC1	none (no result: D2 PAM-1, D2 ag-1, D2 antag) | D3 ag inactive | D2 ag-3 inactive
CN1CCN(c2csc3ccc(F)cc3c2=O)CC1	none (no result: D2 ag-1, D2 ag-2, D2 PAM-2, D2 antag)
COC(=O)C1=C(c2c(C)noc2C)C[C@@H]2CC[C@H]1N2C(=O)NC(C)C	D2 antag 41.8 | D3 ag inactive | D2 ag-3 inactive
CC(=NCCN1CCOCC1)c1c(O)n(Cc2ccccc2)c(=O)[nH]c1=O	none
CCN(CC)S(=O)(=O)c1cc(NC(=O)C(C)N2CC=C(c3ccccc3)CC2)ccc1C (stereo not drawn)	D2 ag-1 44.3, D2 ag-2 inconclusive | D3 ag inactive | D2 ag-3 inconclusive
CC(=O)OC1(c2ccccc2)CCN(C2CCCCC2)CC1C (stereo not drawn)	D2 ag-1 66.6, D2 antag 53.2 | D3 ag inactive | D2 ag-3 inactive
CCc1ccc(-n2nc(C)c3c2NC(=O)CSC3c2ccc(OC)cc2OC)cc1 (stereo not drawn)	none (no result: D2 ag-2, D2 PAM-2, D2 antag)
Oc1c(Cl)cccc1Cc1cc(Cl)cc(Cl)c1O	none (no result: D2 PAM-1, D2 ag-1, D2 antag)
COC(=O)C1=C(c2c(C)noc2C)C[C@@H]2CC[C@H]1N2C(=O)NCCO	none
Cc1ccc(N2C(=O)NC(=O)/C(=C\C=C\c3ccco3)C2=O)cc1	none (no result: D2 ag-1, D2 antag)
COc1ccc2c(c1OC)CN1CCc3cc4c(cc3[C@H]1C2)OCO4	none
O=C(c1ccc2c(c1)N(Cc1ccc(F)cc1Cl)C(=O)c1ccccc1S2)N1CCC2(CC1)OCCO2	none (no result: D2 ag-2, D2 PAM-2, D2 antag)
C[C@H]1CC[C@@]2(C)[C@@H](CC[C@@H]3[C@@H]2CC[C@]2(C)[C@@H](O)CC[C@@H]32)C1	D2 antag 69 | D3 ag inactive | D2 ag-3 inactive
Cc1cccc(C)c1-n1nnnc1C(c1cccc2ccccc12)N1CCC2(CC1)C(=O)NCN2c1ccccc1 (stereo not drawn)	none (no result: D2 PAM-1, D2 ag-1, D2 antag)
CCNCC(O)c1cccc(O)c1 (stereo not drawn)	D2 ag-1 36, D2 antag 32 | D3 ag inconclusive | D2 ag-3 inconclusive
COc1ccc(-n2c(/C=C\c3ccccc3F)nc3ccccc3c2=O)cc1OC	none (no result: D2 ag-2, D2 PAM-2, D2 antag)
O=C(Nc1ccc(Br)cc1C(=O)c1ccccc1Cl)c1ccc(Br)cc1	none (no result: D2 ag-2, D2 PAM-2, D2 antag)
C=C[C@@H]1C2=CCOC(=O)C2=CO[C@H]1O[C@@H]1O[C@H](CO)[C@@H](O)[C@H](O)[C@H]1O	none | D3 ag inactive | D2 ag-3 inactive

Source: PubChem BioAssay
